For 35 compounds, z-score results are on record in PubChem BioAssay.

The structures appear in SMILES notation.

A short description of the experiment: A549 cell viability effects, profiling panel, calcein-AM fluorescence, 48 h, basal (AID 1162). Also: test concentration not given here. Conditions: higher = more signal.
For the compound `CC(=O)NCCCC[C@@H]1NC(=O)[C@@H]2C[C@H](C(=O)NCCCCCNC(=O)CS)[C@H](c3cccc(OCCO)c3)N2C1=O`, the z-score was 0.189.

Consider `COc1ccccc1CN1C(=O)c2ccccc2[C@@]2(Cc3ccccc3N(CC(C)C)C2=O)[C@@H]1c1ccc(CO)cc1`, for which the z-score is 0.211.

As to `CC(CO)N1C(=O)[C@@H]2C3C(=O)OCCC/C=C\[C@H]3OC23C=CCN(C(C)(C)C)C(=O)[C@@H]13` (stereo not given in full), the z-score is -0.241.

In the case of `CC1(C)[C@@H]2CC(C(O)C3C=CC4C(=O)N(Cc5ccccc5)C(=O)C4N3n3cnnc3)=C[C@H]1C2` (stereo not given in full), the z-score was -0.868.

For the compound `O=C1C[C@@](C(=O)NC2CC2)(c2ccc([N+](=O)[O-])cc2)[C@@H](c2ccc(CO)cc2I)N1C1CCCCC1`, the z-score is 0.147.

`NC(=O)NCC#Cc1ccc2c(c1)[C@]1(C(=O)N2)[C@H](C(=O)Nc2nc3ccccc3s2)[C@H]2C(=O)O[C@H](c3ccccc3)[C@H](c3ccccc3)N2[C@@H]1c1ccccc1OCCO`: the z-score was -0.38.

As for `O=C1c2ccccc2[C@](Cc2ccccc2I)(C(=O)NCC(F)(F)F)[C@H](c2ccc(CO)cc2)N1Cc1ccccc1Cl`, the z-score is 0.0986.

For the compound `CCC[C@@H]1C[C@@]1(CCC)[C@@H](NS(=O)(=O)c1cccc2cccnc12)c1ccc(Cl)cc1`, the z-score was 1.54.

Take `CCCC[C@@H]1C[C@H]1[C@@H](NC(=O)c1ccco1)c1ccc(-c2ccccc2)cc1`: the z-score is -0.359.

As to `Cc1ccc(S[C@]2(C(=O)NCCCN(C)C)CC(=O)N(Cc3cc(C(F)(F)F)cc(C(F)(F)F)c3)[C@@H]2c2ccc(CO)cc2)cc1`, the z-score was -0.159.

Consider `C=C[C@@H](COC(=O)OC(C)(C)C)N(Cc1ccc(OC)cc1)S(=O)(=O)c1ccc(Br)cc1`, for which the z-score is 1.39.

In the case of `COCCOC(=O)N1C(=O)[C@@]2(c3cc(C#CCC(C(=O)OC)C(=O)OC)ccc31)[C@H](C(=O)N1CCN(c3ncccn3)CC1)[C@H]1C(=O)O[C@H](c3ccccc3)[C@H](c3ccccc3)N1[C@@H]2c1ccccc1OCCO`, the z-score was 0.0182.

For `CN1C(=O)C2C=CC(C(O)c3ccccc3)N(N(c3ccccc3)c3ccccc3)C2C1=O` (stereo not given), the z-score was -0.948.

As for `COc1ccc([Si](C)(C)[C@H]2[C@H](CC(=O)N3Cc4ccccc4C[C@H]3CO)O[C@@]3(C(=O)N(Cc4cccc(N5CCC5=O)c4)c4ccccc43)[C@@H]2C)cc1`, the z-score is 0.0575.

As to `C=CCC(OC(C)=O)[C@@H]1[C@@H](N(Cc2ccc(-c3cccc(C(F)(F)F)c3)o2)C(=O)c2ccc(C)cc2)c2cc(OCCCO)ccc2N1C(=O)Cc1ccc2ccccc2c1` (stereo not given in full), the z-score is 0.474.

In the case of `Oc1ccc2cc[n+](Cc3sc4ccccc4c3Cl)cc2c1`, the z-score is -0.66.

Consider `COC(=O)C(CC#Cc1ccc2c(c1)[C@]1(C(=O)N2)[C@H](c2ccc(OCCO)cc2)N2[C@H](c3ccccc3)[C@H](c3ccccc3)OC(=O)[C@H]2[C@@H]1C(=O)N1CCc2cc(OC)c(OC)cc2C1)C(=O)OC`, for which the z-score was 0.442.

For `COc1ccc(CCNC(=O)[C@@]2(Sc3ccc(C)cc3)CC(=O)N(C(C)C)[C@@H]2c2ccc(CO)cc2I)cc1`, the z-score was 1.68.

As for `CN(C)CCCC[C@@H]1NC(=O)[C@@H]2C[C@H](C(=O)NCCCCCCN)[C@H](c3cccc(OCCO)c3)N2C1=O`, the z-score was -0.481.

For `C=CCN1C(=O)[C@]2(O[C@H](CCn3cc([C@H](O)c4ccccc4)nn3)[C@@H]([Si](C)(C)c3ccc(OC)cc3)[C@@H]2C)c2ccccc21`, the z-score was -0.366.

As to `COC(=O)C(CC#Cc1ccc2c(c1)[C@]1(C(=O)N2)[C@H](C(=O)Nc2nc3ccccc3s2)[C@H]2C(=O)O[C@H](c3ccccc3)[C@H](c3ccccc3)N2[C@@H]1c1ccc(O)cc1)C(=O)OC`, the z-score was 0.567.

With `COc1cc2c(cc1O)C(c1cccs1)N(C)CC2` (stereo not given), the z-score is -0.416.

With `C=CC[C@]1(C(=O)NCc2ccccc2)N=C(c2ccc(OCCCO)cc2)O[C@H]1c1ccccc1N=[N+]=[N-]`, the z-score was -1.2.

As to `O=C(c1ccccc1)N1Cc2ccccc2C[C@@]2(COC(c3ccc(OCCCO)cc3)=N2)C1=O`, the z-score is 0.603.

For `C=C[C@H](C)[C@@H](OC(=O)Nc1ccc(OC)cc1)c1ccc(O)c2ccccc12`, the z-score was -1.17.

For the compound `CCC(CC)C(O)C1C=CC2C(=O)NC(=O)C2N1Nc1ccc(Cl)cc1Cl` (stereo not given), the z-score is -1.36.

For `COc1ccc(C#Cc2ccc3c(c2)[C@]2(C(=O)N3)[C@H](c3ccccc3OCCO)N3[C@H](c4ccccc4)[C@H](c4ccccc4)OC(=O)[C@H]3[C@@H]2C(=O)Nc2nc3ccccc3s2)cc1`, the z-score is 0.855.

For `O=C(CS)NCCCCCCNC(=O)[C@@H]1C[C@@H]2C(=O)N[C@@H](Cc3ccccc3)C(=O)N2[C@@H]1c1cccc(OCCO)c1`, the z-score was -0.55.

Turning to `CC(C)N1C(=O)c2ccccc2[C@](C)(C(=O)NCCN2CCOCC2)[C@@H]1c1ccc(CO)cc1`, the z-score is -0.291.

With `CCCC=C(CCC)[C@@H](NC(=O)c1cccs1)c1ccc(C(F)(F)F)cc1`, the z-score was -1.43.

On to `C[N+](C)(C)CCCCNC(=O)[C@@H]1C[C@@H]2C(=O)N[C@@H](Cc3ccccc3)C(=O)N2[C@@H]1c1cccc(OCCO)c1`, for which the z-score is 1.49.

Take `Cc1ccc(S[C@]2(C(=O)NC3CC3)CC(=O)N(Cc3ccccc3)[C@@H]2c2ccc(CO)cc2I)cc1`: the z-score was 2.11.

Turning to `CCOC(=O)C1=C[C@@H](C(C)(C)C)N(S(=O)(=O)c2ccc(C)cc2)[C@H]1c1ccc(F)cc1`, the z-score was -1.5.

With `COc1ccc(C(O)C2C=CC3C(=O)N(Cc4ccccc4)C(=O)C3N2n2cnnc2)cc1OCc1ccccc1` (stereo not given), the z-score is 0.187.

For the compound `CC1CC/C=C\[C@H]2OC34C=CCN(C(C)(C)C)C(=O)[C@H]3N(CCO)C(=O)[C@@H]4C2C(=O)O1` (stereo not given in full), the z-score is -0.986.
